A number with no mark means an inactive call. Results filed as inconclusive are left out. Where a call stands in place of a potency, no number is given. The source made the active and inactive calls. Unless noted, the call rests on the fitted dose curve; in most records, active means well fitted activation curve with a large enough effect in the main read-out, with a control signal flat (not every such curve was filed as active); inconclusive means small, poorly fitted or top-dose-only effect, or effect the other way, or a change in a side signal; inactive means flat fitted curve, though single readings scatter.
Assays:
[1] = target: Cytochrome P450 1A2 (Homo sapiens) (UniProt P05177); experiment: p450-cyp1a2 (AID 410; calls by dose curve; further: potency means the concentration at half of the fitted maximal effect)
In short: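 O-Demethylation of luciferin 6' methyl ether by human CYP1A2 is monitored as luciferase luminescence. Substrate sits at Km (100uM); enzyme is 20nM. Values are scaled to 57 uM furafylline as maximal inhibition.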

[2] = target: Mitogen-activated protein kinase 10 (Mus musculus) (UniProt Q61831); experiment: JNK3 AlphaScreen Assay (AID 530; active means well fitted curve in either direction with a large enough effect, not every such curve was filed as active;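 further: kinase came from lysate of stimulated human HepG2 cells; signal reports phosphorylation of biotinylated GST-cJun 1-79 at Ser73 with 10 µM ATP; series mostly up to about 57 µM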)
In short: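 Phosphorylation of biotinylated GST-cJun(1-79) at Ser73 is measured by AlphaScreen proximity luminescence. Enzyme is JNK3 in HepG2 lysates activated with interleukin-1beta and tumor necrosis factor alpha; ATP is 10 uM final.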

[3] = target: 3',5'-cyclic-AMP phosphodiesterase 4B (Homo sapiens) (UniProt Q07343); experiment: qHTS Assay for Inhibitors of PDE-IV (AID 607)
In short: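 Live HEK293 cells with a modified cyclic nucleotide-gated (CNG) channel report intracellular cAMP via membrane-potential dye fluorescence (ex 535/em 590 nm). Endogenous PDE-IV was targeted. Compounds were tested at up to 22.9 uM final; RO 20-1724 100 uM served as control.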

[4] = target: Cytochrome P450 2C9 (Homo sapiens) (UniProt P11712); experiment: qHTS Assay for Inhibitors and Substrates of Cytochrome P450 2C9 (AID 883; active means well fitted curve in the direction sought with a large enough effect; an effect the other way counts as inactive or inconclusive; further: potency means the concentration at half of the fitted maximal effect; nearly all actives have a fitted effect of over 60% in size)
In short: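 CYP2C9 deoxyluciferin hydroxylation, 37C, 60 min with NADPH regeneration; 10nM enzyme, 100uM Luciferin-H (KM). Glo detection reagent stopped reaction; luminescence normalized to sulphaphenazole (57uM) full inhibition.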

[5] = target: Cytochrome P450 3A4 (Homo sapiens) (UniProt P08684); experiment: qHTS Assay for Inhibitors and Substrates of Cytochrome P450 3A4 (AID 884; active means well fitted curve in the direction sought with a large enough effect; an effect the other way counts as inactive or inconclusive; further: potency means the concentration at half of the fitted maximal effect; nearly all actives have a fitted effect of over 50% in size)
In short: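 Luminescent readout of luciferin produced by CYP3A4 (20 nM) dealkylation of Luciferin-PPXE, 25 uM (its KM). NADPH-driven reaction ran 60 min at RT after 10 min compound preincubation; data scaled to 57 uM ketoconazole as 100% inhibition.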

[6] = target: Cytochrome P450 3A4 (Homo sapiens) (UniProt P08684); experiment: qHTS Assay for Activators of Cytochrome P450 3A4 (AID 885; active means well fitted curve in the direction sought with a large enough effect; an effect the other way counts as inactive or inconclusive; further: nearly all actives have a fitted effect of over 65% in size)
In short: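 Using 20nM recombinant human CYP3A4 in potassium phosphate (200mM), substrate Luciferin-PPXE at 25uM, luminescent luciferin detection followed a 60-min RT NADPH reaction; data scaled to 57 uM ketoconazole.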

Sequence of 3',5'-cyclic-AMP phosphodiesterase 4B (Homo sapiens) (Q07343 whole entry, looked up): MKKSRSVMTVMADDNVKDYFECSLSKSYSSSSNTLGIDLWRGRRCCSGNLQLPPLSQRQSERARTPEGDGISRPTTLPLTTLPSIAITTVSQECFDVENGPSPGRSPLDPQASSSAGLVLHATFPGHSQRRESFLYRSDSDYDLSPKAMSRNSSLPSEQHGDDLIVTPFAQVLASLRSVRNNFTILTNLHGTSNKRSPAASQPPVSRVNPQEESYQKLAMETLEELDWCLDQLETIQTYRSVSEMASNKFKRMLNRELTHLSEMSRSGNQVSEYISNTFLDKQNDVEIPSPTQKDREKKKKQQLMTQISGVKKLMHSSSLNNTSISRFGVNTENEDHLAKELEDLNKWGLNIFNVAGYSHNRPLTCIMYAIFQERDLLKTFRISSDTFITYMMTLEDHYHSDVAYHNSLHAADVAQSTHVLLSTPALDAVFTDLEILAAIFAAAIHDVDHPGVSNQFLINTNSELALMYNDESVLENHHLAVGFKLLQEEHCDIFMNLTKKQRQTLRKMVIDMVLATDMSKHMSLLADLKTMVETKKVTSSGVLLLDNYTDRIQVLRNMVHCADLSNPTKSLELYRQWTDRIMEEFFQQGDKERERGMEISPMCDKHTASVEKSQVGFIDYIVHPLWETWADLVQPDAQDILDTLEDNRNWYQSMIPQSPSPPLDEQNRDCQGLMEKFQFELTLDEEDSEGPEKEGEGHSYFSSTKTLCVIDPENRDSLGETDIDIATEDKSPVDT
Sequence of Cytochrome P450 1A2 (Homo sapiens) (P05177 whole entry, looked up): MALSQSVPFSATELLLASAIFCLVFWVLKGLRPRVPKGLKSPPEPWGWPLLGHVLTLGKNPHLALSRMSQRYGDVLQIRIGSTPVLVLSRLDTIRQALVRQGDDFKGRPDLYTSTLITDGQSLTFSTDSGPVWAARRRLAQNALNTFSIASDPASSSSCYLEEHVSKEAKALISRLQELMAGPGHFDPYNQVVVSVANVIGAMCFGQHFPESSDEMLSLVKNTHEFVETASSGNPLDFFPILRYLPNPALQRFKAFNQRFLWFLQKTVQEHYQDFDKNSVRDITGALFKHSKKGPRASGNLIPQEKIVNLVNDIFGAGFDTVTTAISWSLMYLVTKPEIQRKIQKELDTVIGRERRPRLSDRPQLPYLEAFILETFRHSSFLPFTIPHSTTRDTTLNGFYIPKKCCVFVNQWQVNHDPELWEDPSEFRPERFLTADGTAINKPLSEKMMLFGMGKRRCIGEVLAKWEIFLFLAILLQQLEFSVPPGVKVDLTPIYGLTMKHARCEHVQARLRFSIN
Sequence of Cytochrome P450 3A4 (Homo sapiens) (P08684 whole entry, looked up): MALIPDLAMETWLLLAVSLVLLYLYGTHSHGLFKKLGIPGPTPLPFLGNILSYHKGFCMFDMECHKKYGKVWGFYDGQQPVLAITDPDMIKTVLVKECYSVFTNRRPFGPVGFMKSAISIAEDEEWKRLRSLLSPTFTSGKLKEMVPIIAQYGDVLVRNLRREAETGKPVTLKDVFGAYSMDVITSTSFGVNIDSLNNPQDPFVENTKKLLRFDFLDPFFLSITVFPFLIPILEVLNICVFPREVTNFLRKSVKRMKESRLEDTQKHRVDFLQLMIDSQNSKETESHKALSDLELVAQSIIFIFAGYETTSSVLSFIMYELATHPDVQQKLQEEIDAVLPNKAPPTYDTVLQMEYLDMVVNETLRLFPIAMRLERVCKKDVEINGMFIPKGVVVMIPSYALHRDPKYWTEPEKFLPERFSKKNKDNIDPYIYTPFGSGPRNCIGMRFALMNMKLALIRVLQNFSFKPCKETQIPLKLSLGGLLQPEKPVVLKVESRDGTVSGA
Sequence of Cytochrome P450 2C9 (Homo sapiens) (P11712 whole entry, looked up): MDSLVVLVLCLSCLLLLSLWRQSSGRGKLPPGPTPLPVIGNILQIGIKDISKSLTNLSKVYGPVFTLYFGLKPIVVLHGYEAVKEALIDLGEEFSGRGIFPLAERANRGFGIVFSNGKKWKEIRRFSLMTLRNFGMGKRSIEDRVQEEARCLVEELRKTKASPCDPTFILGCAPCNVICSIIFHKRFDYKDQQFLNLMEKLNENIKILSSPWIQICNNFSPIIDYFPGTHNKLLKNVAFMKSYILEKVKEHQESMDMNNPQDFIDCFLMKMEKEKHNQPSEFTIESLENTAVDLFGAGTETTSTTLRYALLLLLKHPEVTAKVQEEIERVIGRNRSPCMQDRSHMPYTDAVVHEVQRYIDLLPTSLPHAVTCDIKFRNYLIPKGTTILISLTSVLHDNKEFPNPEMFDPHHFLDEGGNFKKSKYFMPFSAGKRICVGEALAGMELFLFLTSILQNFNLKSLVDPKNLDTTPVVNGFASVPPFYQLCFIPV

SMILES: C[C@@]1(C(NC(=O)Cc2ccc(C(F)(F)F)cc2)c2ccc(-c3ccccc3)cc2)C[C@H]1C1CCCCC1 (some centres undefined)
- Potency [1]: inactive
- Potency [2]: inactive
- Potency [3]: inactive

SMILES: C[C@@H](C(=O)NCCc1c[nH]c2ccccc12)[C@@H]1C[C@@]1(C)[C@@H](NC(=O)OCc1ccccc1)c1ccccc1
- Potency [1]: 12.6 µM (active)
- Potency [2]: inactive
- Potency [3]: inactive
- Potency [4]: 2.51 µM (active)
- Potency [5]: 3.16 µM (active)
- Potency [6]: inactive

SMILES: COCCn1c(C(=O)N2CCCC2)cc2c1C[C@H]1CN(C(=O)c3ccccc3)[C@@](Cc3ccc(F)cc3)(C(=O)OC)[C@@H]21
- Potency [1]: 31.6 µM (active)
- Potency [2]: inactive
- Potency [3]: inactive

SMILES: COC(=O)[C@@]1(Cc2ccc(OC)cc2)[C@H]2c3cc(C(=O)N4CCCC4)n(CCc4c[nH]c5ccc(OC)cc45)c3C[C@H]2CN1C(=O)c1ccccc1
- Potency [1]: 10 µM (active)
- Potency [2]: inactive
- Potency [3]: inactive

SMILES: COC(=O)[C@@]1(Cc2ccc(F)cc2)[C@H]2c3cc(C(=O)N(C)C)n(Cc4cccc5ccccc45)c3C[C@H]2CN1C(=O)c1ccccc1
- Potency [1]: 6.31 µM (active)
- Potency [2]: inactive
- Potency [3]: inactive

SMILES: O=C(Nc1ccc2ccccc2c1)[C@@H]1C[C@H]1[C@@H](NP(=O)(c1ccccc1)c1ccccc1)c1ccccc1
- Potency [1]: 20 µM (active)
- Potency [2]: inactive
- Potency [3]: inactive

SMILES: CCC#CCOCC(=O)Nc1ccccc1
- Potency [1]: 25.1 µM (active)
- Potency [2]: inactive
- Potency [3]: inactive
